HP1b chromo inh = HTS for Inhibitors of HP1-beta Chromodomain Interactions with Methylated Histone Tails; Chromobox protein homolog 1 (Homo sapiens), P83916; AlphaScreen HP1-beta / biotin-H3K9me3 peptide binding; Potency, µM (series often up to 114 µM), inactives show at the top dose activity change, negative = inhibition, hits mostly inhibitors; 390,000 compounds, 0.56% hits; AID 540317, 2011; note: potency is the fitted concentration of half-maximal effect; nearly all actives have a fitted effect of over 70% in size
Target sequence (P83916 whole entry, looked up): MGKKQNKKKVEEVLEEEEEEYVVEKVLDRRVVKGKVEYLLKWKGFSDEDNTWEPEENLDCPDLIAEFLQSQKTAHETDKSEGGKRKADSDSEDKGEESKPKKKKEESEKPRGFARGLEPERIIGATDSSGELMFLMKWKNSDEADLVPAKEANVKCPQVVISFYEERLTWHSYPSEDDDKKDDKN
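Compound inhibition of the preformed complex between 50 nM HP1-beta and 50 nM biotinylated H3K9me3 peptide was read by AlphaScreen. Buffer was PBS pH 7.4 with 0.01% Tween-20. Incubations ran 30 min at room temperature, with 10 ug/mL donor/acceptor beads.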
BAZ2B block = qHTS Assay for Inhibitors of BAZ2B; Potency, µM (highest dose often 114 µM), for the others: at the top dose activity change, negative = inhibition, hits mostly inhibitors; 360,000 compounds, 4.4% hits; AlphaScreen BAZ2B-H3K14Ac peptide displacement; AID 504333, 2011; Bromodomain adjacent to zinc finger domain protein 2B (Homo sapiens), Q9UIF8; note: potency is the fitted concentration of half-maximal effect; % is set by controls: 0 for no effect and ±100 for the full control effect; nearly all actives have a fitted effect of over 60% in size
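BAZ2B 50 nM plus b-H3(5-23)K14Ac 50 nM, PBS pH 7.4/0.01% Tween-20, 30 min RT; compound added (max 110 uM), 30 min RT; streptavidin donor/Ni-chelate acceptor beads 10 ug/mL final, 20 min dark; AlphaScreen read.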
CtBP-E1A blk = qHTS Assay for Inhibitors of the CtBP/E1A Interaction; activity change, % (no concentration beside the values); AlphaScreen GST-E1A/His-CtBP binding, 1536-well; stronger effect = lower value; CtBP / adenovirus E1A interaction (AlphaScreen); 340,000 compounds, 0.49% hits; in the data active = activity change below about -65%; inconclusive = mostly about -30% to -63%; note: % is set by controls: 0 for no effect and ±100 for the full control effect
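Steps: dispense buffer (Tris pH 8.0, NaCl 300 mM, TCEP 1 mM, BSA, Tween 20); add 5X protein mix (GST-E1A, His-CtBP, 125 nM each); pin 23 nL compound; 2 h at 37 °C, dark; add 5X beads (50 ug/mL); 1 h; read.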
Six1-Eya2 inh = qHTS Assay for Inhibitors of the Six1/Eya2 Interaction; Homeobox protein SIX1 (Homo sapiens) + Protein phosphatase EYA2 (Homo sapiens), …; AlphaScreen GST-Six1/His-Eya2 binding, biochemical; stronger effect = lower value; activity change, % (test concentration not listed); 360,000 compounds, 0.56% hits; AID 651725, 2012; in the data active = activity change below about -65%; inconclusive = mostly about -30% to -63%; note: % is set by controls: 0 for no effect and ±100 for the full control effect
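GST-Six1 + His-Eya2 (5X stock: 250/500 nM); Tris pH 8.0, 300 mM NaCl, 0.05% BSA, 0.02% Tween 20; GSH donor/Ni acceptor beads; 1 h 37 °C dark; AlphaScreen readout.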
JMJD2A Tudor = qHTS Assay for Inhibitors of JMJD2A-Tudor Domain | Lysine-specific demethylase 4A (Homo sapiens), O75164 | AlphaScreen JMJD2A-Tudor / H3K4me3 peptide binding | Potency, µM (highest dose often 114 µM), inactives show top-dose activity change, negative = inhibition, usual class: inhibitors | 390,000 compounds, 4.4% hits; note: potency is the fitted concentration of half-maximal effect; % is set by controls: 0 for no effect and ±100 for the full control effect; nearly all actives have a fitted effect of over 50% in size
G9a inh = qHTS Assay for Inhibitors of Histone Lysine Methyltransferase G9a; Histone-lysine N-methyltransferase EHMT2 (Homo sapiens), Q96KQ7; G9a H3K9 monomethylation, AlphaScreen, 2 h; Potency, µM (highest dose often 102 µM), for inactives: at the top dose activity, negative = inhibition, most hits filed as inhibitors; 350,000 compounds, 8.8% hits; AID 504332, 2011; note: potency is the fitted concentration of half-maximal effect; % is set by controls: 0 for no effect and ±100 for the full control effect; nearly all actives have a fitted effect of over 75% in size
Target sequence (Q96KQ7 913-1193 limits assumed): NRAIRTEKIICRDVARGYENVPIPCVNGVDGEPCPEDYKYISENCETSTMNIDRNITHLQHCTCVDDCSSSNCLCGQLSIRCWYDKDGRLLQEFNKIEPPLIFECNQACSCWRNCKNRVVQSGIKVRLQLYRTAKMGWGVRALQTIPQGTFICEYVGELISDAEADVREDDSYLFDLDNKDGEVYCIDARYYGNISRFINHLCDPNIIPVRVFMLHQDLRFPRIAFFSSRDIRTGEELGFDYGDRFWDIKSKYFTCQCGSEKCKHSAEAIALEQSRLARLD
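AlphaScreen read-out: biotin-H3K9 peptide (500 nM) methylation by 20 nM enzyme with 20 uM SAM, 2 h at room temperature after 15 min compound preincubation; anti-monomethyl H3K9 antibody plus donor/acceptor beads, 10 min dark.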
An asterisk follows results filed as active; ? = inconclusive; nt = no result given; ! = not confirmed by another sample; [ ] = another dose, or the depositor's remark. A selection: hits, their analogues and other compounds. The true share with any hit is near 10%. Unless noted, calls come from the whole dose curve; as a rule, active = well fitted inhibition curve with a large enough effect; inconclusive = small, poorly fitted or top-dose-only effect; inactive = no such curve, though single readings can be large or run the other way.

SMILES	HP1b chromo inh	BAZ2B block	CtBP-E1A blk	Six1-Eya2 inh	JMJD2A Tudor	G9a inh
COc1ccc(OC)c(NC(=O)Cn2c(=O)cc(-c3ccccc3)c3c(C)nn(C)c32)c1	0%	-27%	nt	nt	?	-4%[59 µM]
CCOC(=O)c1cccc(NC(=O)NCCc2c(C)nn(C)c2C)c1	35%	-3%	nt	nt	8%	1%[12.7 µM]
N[C@H](CO)C(=O)O	nt	nt	nt	nt	nt	12µM*!
Nc1ccc(C(O)(C(F)(F)F)C(F)(F)F)cc1	13%	-3%	-3	4	?	22%
CC(C)(C)c1ccc(S(=O)(=O)NC(Cc2ccccc2)C(=O)O)cc1 (centres undefined)	?	-34%	9	2	-12%	79µM*
CC(=O)Nc1cccc(NC(=O)C(=O)NCC(c2ccco2)N2CCc3ccccc32)c1 (centres undefined)	?	50µM*	-12	-12	56µM*	50µM*
S=c1[nH]nc(-c2ccccc2)o1	14%	79µM*	-5	-3	-25%[11.4 µM]	?
Cc1oc(-c2ccccc2)nc1CS(=O)CC(=O)N1CCc2ccccc2C1 (centres undefined)	29%	-24%	5	-4	-22%	22µM*
COc1cc(CN2CCN(C(O)(c3ccccc3)c3ccccc3)CC2)cc(OC)c1OC	-13%	?	6	-4	25µM*	nt
Fc1c(-c2ccc3ncnc(NCc4cccs4)c3c2)ccc2c1OCO2	nt	nt	nt	nt	-24%	nt
O=c1c2c3c(sc2n(CCN2CCOCC2)c(=O)n1Cc1ccco1)CCCCC3	-20%	4%	?	-23	89µM*	-32%
COc1ccccc1OCc1ccc(C(=O)Nc2ccc(C)c(C)c2)o1	65%	-16%	nt	nt	-20%	-36%[59 µM]
Cc1cccc2nc(-c3ccccn3)c(Nc3ccccc3)n12	5%	8.9µM*	nt	nt	40µM*	3%[59 µM]
COc1ccc(/C=C/C(=O)Oc2ccc(C)c(C)c2)cc1OC	32%	nt	?	-5	26%	49%
C#CCOCCOCCOCCNc1nc(N2CCN(C(=O)C([C@@H](C)CC)n3cc(C(N)Cc4ccc(O)cc4)nn3)CC2)nc(N2CCN(C(=O)[C@H](CCC(=O)O)n3cc(C(N)CO)nn3)CC2)n1 (some centres undefined)	22%	50µM*	-13	-11	56µM*	?
COc1ccc(S(=O)(=O)N2CCCCC2)cc1	37%	10%	3	5	-4%	25%[59 µM]
COc1cc(/C=N/n2c(-c3cc(C)[nH]n3)n[nH]c2=S)cc(OC)c1O	?	?	-5	1	3.5µM*	5µM*
Cc1ccc(N2C(=O)c3oc4cc(C)c(C)cc4c(=O)c3C2c2cccc(O)c2)nc1 (centres undefined)	49%	0%	nt	nt	1%	-3%[59 µM]
Cc1ccc(S(=O)(=O)n2nc(C)c(S(=O)(=O)N3CCC(C)CC3)c2C)cc1	7%	-23%	nt	nt	79µM*	-8%[59 µM]
CCCCc1nc(SCc2ccc([N+](=O)[O-])cc2)n[nH]1	44%	-2%	nt	5	-6%	nt
Cc1ccc(-c2c[nH]c(=S)n2-c2ccccc2)cc1	-14%	?	-21	-14	?	0.71µM*
Cc1[nH]nc2c1C(c1ccc(OC(=O)c3ccco3)cc1)C(C#N)=C(N)O2 (centres undefined)	32%	-11%	-13	-16	-16%	24%[59 µM]
O=C(CCC1CCCN(C(=O)CCC(F)(F)F)C1)NCc1ccc(F)c(F)c1 (centres undefined)	45%	-24%	2	9	-5%[57.1 µM]	-3%
COc1ccc(-c2ncccc2OC(=O)C23CC4CC(CC(C4)C2)C3)cc1	65%	?	2	5	2%	25µM*
COc1cc(Br)cc(/C=N/NC(=O)Cc2ccc(C(F)(F)F)cc2[N+](=O)[O-])c1O	-11%	8%	-3	15	89µM*	17%
SMILES	HP1b chromo inh	BAZ2B block	CtBP-E1A blk	Six1-Eya2 inh	JMJD2A Tudor	G9a inh
COc1cc(NC2c3ccccc3C(=O)N2Cc2ccc3c(c2)OCO3)cc(OC)c1OC (centres undefined)	7%	-28%	-10	5	-32%	?
Nc1nc(N)nc(-c2ccccn2)n1	22%	20µM*	-73*	-81*	50µM*	-44%[59 µM]
Cc1ccc2oc(C(=O)Nc3c(C(=O)Nc4cccc(Cl)c4)oc4ccccc34)cc(=O)c2c1	3%	1%	nt	nt	-22%	2%[59 µM]
Cc1ccc(/C=C/C(=O)OCC(=O)N(CC(C)C)c2c(N)n(Cc3ccccc3)c(=O)[nH]c2=O)o1	-3%	4%	7	0	-25%	-7%[0.501 µM]
Cc1ccccc1Cn1c(=O)n(Cc2ccc(Cl)cc2)c(=O)c2cccnc21	57%	15%	nt	nt	34%	22%[59 µM]
COc1ccc(CCN2C(=O)c3ccccc3NC2c2cc(Cl)c(O)c(OC)c2)cc1 (centres undefined)	-12%	-15%	-3	-15	-23%	71µM*
CCOc1ccc(Nc2oc(-c3ccco3)nc2C#N)cc1	-3%	-37%	-22	-26	-22%	-43%[59 µM]
COc1ccc(OCC(=O)Nc2cccc(-c3nc4ccccc4s3)c2C)cc1	66%	2%	nt	nt	3%	30%[59 µM]
C=CC(C)(C)c1c(O)c(CC=C(C)C)c(O)c2c(=O)c3ccc(O)c(O)c3oc12	-15%	nt	0	-12	50µM*	nt
CCN(CC)c1ccc(/C=C(/C#N)C(=O)NC(C)C)o1	-11%	-28%	-2	9	?	?
Oc1c(CN2CCOCC2)cc(CN2CCOCC2)cc1CN1CCOCC1	21%	nt	5	9	-12%	nt
COc1ccc(-c2ccc(C#N)c(SCC(=O)NCc3ccco3)n2)cc1OC	39%	-25%	-1	-5	-3%	nt
Cc1ccc(-n2c(-c3c(-c4ccccc4)noc3C)n[nH]c2=S)cc1	12%	-23%	-7	-9	-23%	0.56µM*
COc1cccc(NC(=O)CN(C)C(=O)c2cccc(S(=O)(=O)N3c4ccccc4CC3C)c2)c1 (centres undefined)	10%	2%	-2	-13	-27%	16µM*
Cc1cc(C)nc(-n2nc(C)c3c2NC(=O)CC3c2cccc(O)c2)n1 (centres undefined)	48%	-11%	nt	nt	-2%	-3%[59 µM]
CCCn1c(C(C)NC(=O)c2ccccc2)n[nH]c1=S (centres undefined)	8%	4%	11	17	8.9µM*	nt
Cc1ccc(S(=O)(=O)/N=C(/NC(=S)Nc2ccccc2)c2ccccc2)cc1	-10%	6%	4	-2	-13%	?
S=C(c1nc2ccccc2[nH]1)N1CCOCC1	?	10%	0	1	-53%	1.6µM*
